Measurements taken from PubChem BioAssay AID1835 (Johns Hopkins Ion Channel Center, 2009).
The whole screen tested about 2,400 compounds, of which about 750 (31%) were called active. This is one part of the list. Values without a mark were called inactive.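 The calls were made as follows: active = median signal gain over dofetilide-blocked control wells reaching their mean plus 3 SD, so readout 1 at least 0; inactive = the rest.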

Target: Voltage-gated inwardly rectifying potassium channel KCNH2 (Homo sapiens) (UniProt Q12809)
Assay: hERG protection against dofetilide inhibition, confirmation, cell-based, thallium flux, duplicate retest, dofetilide IC70 (AID 1835)
Conditions: hERG cell line, FluxOR thallium flux, dofetilide-blocked; at 10 µM; active compounds read high

Chain of Voltage-gated inwardly rectifying potassium channel KCNH2 (Homo sapiens) (Q12809 whole entry, looked up): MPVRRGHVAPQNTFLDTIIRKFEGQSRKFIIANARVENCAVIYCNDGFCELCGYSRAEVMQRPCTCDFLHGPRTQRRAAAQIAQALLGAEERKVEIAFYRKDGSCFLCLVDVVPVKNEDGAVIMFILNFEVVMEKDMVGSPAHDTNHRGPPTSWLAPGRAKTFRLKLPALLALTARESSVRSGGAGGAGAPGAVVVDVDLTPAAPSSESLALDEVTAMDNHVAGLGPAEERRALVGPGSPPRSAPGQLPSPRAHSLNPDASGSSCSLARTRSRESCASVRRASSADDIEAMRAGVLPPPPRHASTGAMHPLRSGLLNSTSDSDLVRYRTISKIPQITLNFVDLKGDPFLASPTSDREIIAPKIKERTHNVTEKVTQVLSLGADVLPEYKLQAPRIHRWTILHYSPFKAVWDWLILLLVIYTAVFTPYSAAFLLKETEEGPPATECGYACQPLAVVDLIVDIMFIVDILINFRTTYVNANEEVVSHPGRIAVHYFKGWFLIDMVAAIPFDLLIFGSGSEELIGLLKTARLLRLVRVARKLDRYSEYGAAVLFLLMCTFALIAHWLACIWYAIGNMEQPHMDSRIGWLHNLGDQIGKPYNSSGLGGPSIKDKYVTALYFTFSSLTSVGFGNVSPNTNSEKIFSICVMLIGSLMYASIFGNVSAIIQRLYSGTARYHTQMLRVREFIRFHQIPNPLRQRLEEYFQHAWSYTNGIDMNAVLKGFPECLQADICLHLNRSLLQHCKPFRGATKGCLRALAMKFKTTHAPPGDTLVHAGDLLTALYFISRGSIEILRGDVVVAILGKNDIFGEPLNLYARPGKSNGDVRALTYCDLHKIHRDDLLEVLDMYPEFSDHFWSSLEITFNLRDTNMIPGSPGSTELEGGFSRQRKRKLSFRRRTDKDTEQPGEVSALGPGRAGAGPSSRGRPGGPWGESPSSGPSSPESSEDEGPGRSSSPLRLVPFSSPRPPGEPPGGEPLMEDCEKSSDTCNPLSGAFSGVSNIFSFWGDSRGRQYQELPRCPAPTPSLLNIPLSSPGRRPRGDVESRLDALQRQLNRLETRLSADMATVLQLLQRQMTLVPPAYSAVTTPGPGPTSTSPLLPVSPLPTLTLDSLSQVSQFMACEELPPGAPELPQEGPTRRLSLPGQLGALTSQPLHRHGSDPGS

Compared with `CCCCCOCC1CC(C/C(C)=N/Nc2nc(-c3ccccc3)cs2)C(=O)O1` (centres undefined), `Cc1ccc(/C=N/NC(=O)c2cc(-c3ccncc3)nc3ccccc23)o1` is lower in activity increase over dofetilide control, less the hit threshold: -5% for the first, -22% for the second.

First: CCOC(=O)N/N=C\c1ccc(-c2cc(Cl)ccc2Cl)o1
Second: COCc1cc(C)nc(OCC(=O)N/N=C/c2ccc(-c3cc([N+](=O)[O-])ccc3Cl)o2)c1C#N
The activity increase over dofetilide control, less the hit threshold of the first is higher: -2% for the first, -7% for the second.

First: C=C(C)CSc1nc(N)cc(=O)[nH]1
Second: Cn1sc(NC(=O)c2cccc(Cl)c2)nc1=O
The activity increase over dofetilide control, less the hit threshold of the first is lower: -4% for the first, -1% for the second.

First: O=C1NC(=S)/C(=C\c2ccc(-c3ccccc3Cl)o2)S1
Second: Cc1ccccc1NC(=O)CN1C(=O)S/C(=C\c2ccc(-c3cc(C(=O)O)ccc3C)o2)C1=O
The activity increase over dofetilide control, less the hit threshold of the first is lower: -23% for the first, -3% for the second.

Going from `O=C1NC(=O)/C(=C/c2cc3c(cc2Br)OCO3)S1` to `Cc1c(/C=C2\SC(=O)N(CC(=O)Nc3ccc4c(c3)OCO4)C2=O)c2ccccc2n1C`, the activity increase over dofetilide control, less the hit threshold rises from -17% to -11%.

Compared with `Cc1cc(C(=O)NCCN2C(=O)S/C(=C\c3cccs3)C2=O)ccc1[N+](=O)[O-]`, `O=C(CN1C(=O)S/C(=C\c2cccs2)C1=O)Nc1ccc(O)c(C(=O)O)c1` is lower in activity increase over dofetilide control, less the hit threshold: -1% for the first, -3% for the second.

First: Cc1ccc(NC(=O)CN2C(=O)S/C(=C/c3ccc(-c4cc(C(=O)O)ccc4C)o3)C2=O)cc1C
Second: O=C(CN1C(=O)S/C(=C\c2cc(Cl)c(O)c(Cl)c2)C1=O)Nc1ccccc1
The activity increase over dofetilide control, less the hit threshold of the first is lower: -29% for the first, -21% for the second.

Going from `Cc1ccsc1/C=C1/SC(=O)N(CC(=O)N2CCCC2)C1=O` to `Cn1c(=O)c2c(nc(Cl)n2CC(=O)N2CCCCC2)n(C)c1=O`, the activity increase over dofetilide control, less the hit threshold falls from -4% to -11%.

First: O=C(CCl)NCCN1C(=O)S/C(=C\c2cccnc2)C1=O
Second: CCN1C(=O)/C(=C/N2CCc3ccccc32)SC1=S
The activity increase over dofetilide control, less the hit threshold of the first is higher: -5% for the first, -9% for the second.

First: CN(C)c1oc(-c2ccccc2[N+](=O)[O-])nc1C#N
Second: O=[N+]([O-])c1ccc(O)c2ncccc12
The activity increase over dofetilide control, less the hit threshold of the first is lower: -15% for the first, -8% for the second.

Going from `COc1ccc(C2N=C(c3ccccc3)C(C)(C)N2O)cc1` (centres undefined) to `COc1ccc(N2CCN(C(=O)c3ccc(-c4ccccc4)cc3)CC2)cc1`, the activity increase over dofetilide control, less the hit threshold falls from -16% to -18%.

Compared with `CCOC(=O)C1CCCCN1Cc1ccc(F)cc1` (centres undefined), `Cc1ccc(CNC(=O)CN2C(C)CCCC2C)cc1` (centres undefined) is higher in activity increase over dofetilide control, less the hit threshold: -14% for the first, -7% for the second.

Compared with `O=S(=O)(NCc1ccc(Cl)cc1Cl)c1ccc(N2CCOCC2)nc1`, `O=C(O)c1ccc2c3n(nc2c1)-c1ccc(Cl)cc1CO3` is higher in activity increase over dofetilide control, less the hit threshold: -25% for the first, -7% for the second.

First: Cc1onc(-c2ccccc2Cl)c1C(=O)NC(=S)Nc1ccc(C(C)C)cc1
Second: Cc1onc(-c2ccccc2)c1C(=O)NC(=S)Nc1sc2c(c1C#N)CCCC2
The activity increase over dofetilide control, less the hit threshold of the first is lower: -20% for the first, -3% for the second.

First: O=C(O)C[C@H]1c2cc(F)ccc2S(=O)(=O)N1C1CCCCC1
Second: CC(NC(=S)NC1CCCCC1)c1ccccc1 (centres undefined)
The activity increase over dofetilide control, less the hit threshold of the first is lower: -15% for the first, -11% for the second.

Going from `O=C(CN1C(=O)NC(Cc2ccccc2)C1=O)Nc1ccccc1OC(F)F` (centres undefined) to `CC(C)CN(C(=O)COC(=O)CNC(=O)c1ccccc1F)c1c(N)n(Cc2ccccc2)c(=O)[nH]c1=O`, the activity increase over dofetilide control, less the hit threshold falls from -10% to -11%.

Compared with `O=C(CN1CCCCCC1)Nc1ccc(Oc2ccccc2)cc1`, `OC(COC(c1ccccc1)c1ccccc1)CN1CCCCC1` (centres undefined) is lower in activity increase over dofetilide control, less the hit threshold: -10% for the first, -18% for the second.

Compared with `CCOc1ccc(NC(=O)c2ccc3c(c2)CCN3S(C)(=O)=O)cc1`, `CCOc1ccc(N=Nc2ccc(O)c3ncccc23)cc1` is higher in activity increase over dofetilide control, less the hit threshold: -21% for the first, 0% for the second.

Going from `O=C(O)CCCn1cc(NC(=O)COc2ccc(F)cc2)cn1` to `CCCOc1ccc(C(=O)N(CC(C)C)c2c(N)n(Cc3ccccc3)c(=O)[nH]c2=O)cc1`, the activity increase over dofetilide control, less the hit threshold rises from -17% to -7%.

First: O=C(COC(=O)/C=C/c1ccc2c(c1)OCO2)NC1CC1
Second: Cc1ccc(C(C)NC(=O)c2ccc3c(c2)OCO3)cc1C (centres undefined)
The activity increase over dofetilide control, less the hit threshold of the first is lower: -20% for the first, 0% for the second.

First: CC(NC(=O)C1CCN(S(=O)(=O)c2cccc3cccnc23)CC1)c1ccccc1 (centres undefined)
Second: CS(=O)(=O)N1CCC(C(=O)Nc2c(F)cccc2F)CC1
The activity increase over dofetilide control, less the hit threshold of the first is lower: -15% for the first, -6% for the second.

Going from `Cc1cc(C)c(NC(=O)C2CC3CCC2C3)c(C)c1` (centres undefined) to `COCC(=O)NC1CC2CCC(C1)N2C(=S)Nc1ccccc1C(=O)OC` (centres undefined), the activity increase over dofetilide control, less the hit threshold falls from -5% to -6%.

Compared with `CCn1cc(C(=O)NCCN(C)C)c(=O)c2cc(F)c(N3CCN(C)CC3)cc21`, `CCCCN(C(=O)CC1CCCC1)c1c(N)n(CC(C)C)c(=O)[nH]c1=O` is higher in activity increase over dofetilide control, less the hit threshold: -17% for the first, -4% for the second.

First: O=C(CCC1CCCC1)NNC(=O)c1cccc(Cl)c1
Second: CC(NC(=O)COC(=O)C1CCC1)c1ccccc1 (centres undefined)
The activity increase over dofetilide control, less the hit threshold of the first is lower: -7% for the first, -6% for the second.

Compared with `CC(=O)n1nc(-c2ccncc2)nc1SCC(=O)Nc1cccc(Cl)c1`, `O=C(O)c1cccc2cc(-c3ccccc3)oc(=O)c12` is lower in activity increase over dofetilide control, less the hit threshold: -10% for the first, -13% for the second.

Compared with `O=C(O)c1cc(N/N=C/c2ccc(-c3ccccc3)cc2)ccc1Cl`, `O=C(N/N=C/c1ccc(-c2ccccc2)o1)c1ccccc1O` is higher in activity increase over dofetilide control, less the hit threshold: -16% for the first, -1% for the second.

Compared with `COc1cccc(CN=c2c([N+](=O)[O-])nn(-c3ccccc3C)n2O)c1`, `COc1ccc(N(CC(=O)NCc2cccnc2)S(=O)(=O)c2ccccc2[N+](=O)[O-])c(OC)c1` is higher in activity increase over dofetilide control, less the hit threshold: -15% for the first, -3% for the second.

First: O=C(c1n[nH]c2c1CCCC2)n1ccnc1
Second: N#Cc1c(-c2ccco2)c2c([nH]c1=S)CCCC2
The activity increase over dofetilide control, less the hit threshold of the first is higher: -2% for the first, -9% for the second.

`CCOc1cc(Br)c(C(=O)O)cc1OC` and `COc1ccc(OC)c(S(=O)(=O)NCc2cn3cccc(C)c3n2)c1` are the same in activity increase over dofetilide control, less the hit threshold: -17% for the first, -17% for the second.

First: CCOC(=O)c1c(C)[nH]c(=S)c(C#N)c1-c1ccc(Cl)cc1
Second: Cc1cccc(/C=N/NC(=O)c2cc(Br)ccc2O)n1
The activity increase over dofetilide control, less the hit threshold of the first is lower: -5% for the first, 0% for the second.

Compared with `c1ccc(Oc2cccc(OCCn3cncn3)c2)cc1`, `Oc1c(N=Nc2ccccn2)ccc2ccccc12` is lower in activity increase over dofetilide control, less the hit threshold: -4% for the first, -5% for the second.

Going from `COCC(=O)N(Cc1ccco1)c1nnc(C2CCOC2)s1` (centres undefined) to `CCC[C@H]1COCCS(=O)(=O)N1Cc1ccc(Br)cc1`, the activity increase over dofetilide control, less the hit threshold rises from -19% to -4%.

Going from `CC(C)C(NC(=O)c1ccccc1)C(=O)N/N=C\c1ccco1` (centres undefined) to `Cc1cc(NC(=O)/C(C#N)=C/c2ccco2)n(-c2ccccc2)n1`, the activity increase over dofetilide control, less the hit threshold rises from -17% to -12%.

Going from `Oc1ccc(N2CCN(C(c3cccnc3)c3nnnn3Cc3ccccc3)CC2)cc1` (centres undefined) to `Fc1cccc(/C=N/Nc2ccc3ccccc3n2)c1`, the activity increase over dofetilide control, less the hit threshold falls from 0% to -7%.

Compared with `Oc1ccc(N=Nc2ccc3c(c2)OCCO3)c2ncccc12`, `N=C1SCC(=O)N1c1ncc(Cc2ccccc2Cl)s1` is lower in activity increase over dofetilide control, less the hit threshold: -4% for the first, -9% for the second.

For `Cc1ccc(/C=N/NC(=O)c2cc(C)oc2C)o1`, the activity increase over dofetilide control, less the hit threshold was -5%.

In the case of `Cc1cc([N+](=O)[O-])c(C)cc1-c1ccc(/C=N/NC(=O)Cn2nnnc2N)o1`, the activity increase over dofetilide control, less the hit threshold is reported as 0% (active).
In the case of `O=C1NC(=S)S/C1=C\c1ccc2ccccc2c1`, the activity increase over dofetilide control, less the hit threshold is reported as 28% (active).
For `Cc1ccc(NC(=O)CN2C(=O)S/C(=C\c3ccc(-c4cccc(C(=O)O)c4C)o3)C2=O)cc1`, the activity increase over dofetilide control, less the hit threshold was 25% (active).
In the case of `Cc1ccc(C(=O)O)cc1-c1ccc(/C=C2\SC(=O)N(CC(=O)Nc3ccccc3)C2=O)o1`, the activity increase over dofetilide control, less the hit threshold is reported as 87% (active).
With `C#CCN1C(=O)S/C(=C\c2ccc(-c3ccc(C(=O)O)cc3C)o2)C1=O` the activity increase over dofetilide control, less the hit threshold was 1% (active).
`Cc1ccccc1NC(=O)CN1C(=O)S/C(=C\c2ccc(-c3cccc(C(=O)O)c3C)o2)C1=O` was tested, and the activity increase over dofetilide control, less the hit threshold was 19% (active).
In the case of `Cc1cccc(NC(=O)CN2C(=O)S/C(=C\c3ccc(-c4cccc(C(=O)O)c4C)o3)C2=O)c1`, the activity increase over dofetilide control, less the hit threshold is reported as 71% (active).
`O=C(CN1C(=O)S/C(=C\c2cccs2)C1=O)Nc1ccc(C(=O)O)c(O)c1` was tested, and the activity increase over dofetilide control, less the hit threshold was 12% (active).
In the case of `S=c1nc(C2CCCCC2)n(-c2ccccc2)[nH]1`, the activity increase over dofetilide control, less the hit threshold is reported as 24% (active).
`Cc1onc(-c2ccccc2)c1C(=O)NC(=S)Nc1sc2c(c1C#N)CCC(C)C2` (centres undefined) was tested, and the activity increase over dofetilide control, less the hit threshold was 24% (active).
In the case of `O=C(O)COc1ccc(NC(=O)c2ccc3c(c2)C(=O)N(C2CCCCC2)C3=O)cc1`, the activity increase over dofetilide control, less the hit threshold is reported as 4% (active).
`CC(NC(=O)NC1CCCCC1)c1ccccc1` (centres undefined) was tested, and the activity increase over dofetilide control, less the hit threshold was 9% (active).
`CC(NC(=O)NC1CCCCC1)c1ccc2c(c1)OCO2` (centres undefined) was tested, and the activity increase over dofetilide control, less the hit threshold was 1% (active).
For `O=C(NNc1nc2c(F)cccc2s1)c1cc(=O)c2ccccc2o1`, the activity increase over dofetilide control, less the hit threshold was 6% (active).
For `O=C(Nn1c(O)c(C=C2N=c3ccccc3=N2)sc1=S)c1cccc(Cl)c1`, the activity increase over dofetilide control, less the hit threshold was 33% (active).
In the case of `CCCCN1C(=O)/C(=C2/Sc3ccc(Cl)cc3N2CC)SC1=S`, the activity increase over dofetilide control, less the hit threshold is reported as 42% (active).
With `CCCCCC/C(C)=C1/SC(=S)NC1=O` the activity increase over dofetilide control, less the hit threshold was 87% (active).
In the case of `COCCN(C(=O)CSc1nnc(C)n1Cc1ccccc1)c1c(N)n(CC(C)C)c(=O)[nH]c1=O`, the activity increase over dofetilide control, less the hit threshold is reported as 1% (active).
`COc1cc(/C=C2/SC(=S)N(CC(=O)O)C2=O)ccc1OCC(=O)Nc1ccc(C)c(C)c1` was tested, and the activity increase over dofetilide control, less the hit threshold was 89% (active).
For `CCCCOc1ccc(-c2c(C#N)c(N)[nH]c(=S)c2C#N)cc1`, the activity increase over dofetilide control, less the hit threshold was 38% (active).
`Cc1ccc(C(=O)COC(=O)C2CCC2)cc1` was tested, and the activity increase over dofetilide control, less the hit threshold was 4% (active).
With `COc1ccc(-n2nc(C)cc2Nc2ccccc2C(=O)O)cc1` the activity increase over dofetilide control, less the hit threshold was 31% (active).
`Cc1ccc(N=Nc2ccc(O)c3ncccc23)cc1` was tested, and the activity increase over dofetilide control, less the hit threshold was 40% (active).
In the case of `COc1ccccc1N=Nc1ccc(O)c2ncccc12`, the activity increase over dofetilide control, less the hit threshold is reported as 2% (active).
With `CCN(CC)S(=O)(=O)c1cc(OC)ccc1N=Nc1ccc(O)c2ncccc12` the activity increase over dofetilide control, less the hit threshold was 27% (active).
With `COc1cccc(N=Nc2ccc(O)c3ncccc23)c1` the activity increase over dofetilide control, less the hit threshold was 25% (active).
In the case of `Cc1ccc(/C=N/NC(=O)c2cc3ccccc3cc2O)o1`, the activity increase over dofetilide control, less the hit threshold is reported as 37% (active).
`O=C(N/N=C/c1ccc(Sc2ccccn2)o1)c1cc2ccccc2cc1O` was tested, and the activity increase over dofetilide control, less the hit threshold was 7% (active).
